The list is not random: actives were taken first. Their share in the collection is about 1.4%.
Mtb MbtI inh: MbtI salicylate synthase inhibition; purified MbtI enzyme, fluorescence intensity read-out; 0.89% of 100,000 active; AID 493033; inhibition, % (concentration not given with the values); P9WFX0; in the data active = inhibition mostly above about 56%, no sharp cut-off; inactive = mostly below about 77%
Target sequence (P9WFX0 whole entry, looked up): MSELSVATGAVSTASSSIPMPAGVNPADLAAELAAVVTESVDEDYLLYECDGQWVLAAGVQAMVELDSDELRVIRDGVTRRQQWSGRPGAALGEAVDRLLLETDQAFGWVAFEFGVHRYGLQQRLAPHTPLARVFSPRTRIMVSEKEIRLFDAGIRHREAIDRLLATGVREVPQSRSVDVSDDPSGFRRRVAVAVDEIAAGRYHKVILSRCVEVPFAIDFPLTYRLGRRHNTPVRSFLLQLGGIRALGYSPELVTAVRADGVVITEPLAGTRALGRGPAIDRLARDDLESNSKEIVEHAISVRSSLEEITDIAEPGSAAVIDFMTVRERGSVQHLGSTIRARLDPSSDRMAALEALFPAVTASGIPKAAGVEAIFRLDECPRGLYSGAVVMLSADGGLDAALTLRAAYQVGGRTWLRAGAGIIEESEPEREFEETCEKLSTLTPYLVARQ
AID504770: E. coli YBA685 growth inhibition, screen for V. cholerae RctB inhibitors. E. coli YBA685 rctB-dependent plasmid, OD600 growth, 3 h; hits give low values. z-score (concentration not given with the values). 0.27% of 130,000 active. AID 504770; in the data active = z-score below about -2, passing the limit was not always enough
PV pol inh: inhibitors of poliovirus RNA polymerase binding and polymerization | P03300 | poliovirus polymerase elongation, fluorescence polarization; hits give low values | % elongation, % (compound at 16.7 µg/mL) | 0.66% of 150,000 active | AID 588519; in the data active = % elongation below about 90%
Mtb MenB inh: inhibitors of Mycobacterium tuberculosis MenB enzyme. inhibition, % (no concentration beside the values). P9WNP5. 0.43% of 100,000 active. MenB enzyme assay, absorbance read-out; in the data active = inhibition above about 21%, passing the limit was not always enough
Starred values were filed as active, the others as inactive; i = inactive; . = no result shown.

SMILES	Mtb MbtI inh	AID504770	PV pol inh	Mtb MenB inh
COc1ccc(CCNC(=O)c2ccc3c(c2)N(Cc2ccccc2F)C(=O)c2ccccc2S3(=O)=O)cc1OC	.	.	110.0	.
O=C1OC(N2CCCC2)c2ccccc21 (configuration not stated)	.	0.5	.	.
Cc1cccc2nc(CSC(=S)NCc3cccnc3)cn12	.	-3.7*	.	.
Cc1[nH]n(-c2ccc(Cl)cc2)c(=O)c1C=O	70.9*	-0.3	100.0	5.4
O=C(O)CC(CC(=O)Oc1ccc(F)cc1)c1ccc(Cl)cc1Cl (configuration not stated)	.	0	.	.
O=C1CCCCCN1Cc1n[nH]c(=S)o1	73.9*	-0.5	82.0*	-28.1
COc1ccccc1C(=O)CN1CCCCC1C (configuration not stated)	-2.4	0.5	107.0	-20.6
COc1ccc(CCNC(=O)Cn2cnc3c(cnn3-c3ccccc3)c2=O)cc1OC	.	-3.6*	.	.
Nc1nc(NC(=O)CCC(=O)O)nn1-c1ccccc1	4.8	-0.55	102.0	30.3*
O=C1C(SCCO)=C(SCCO)C(=O)c2ccccc21	91.5*	.	99.0	20.4
O=S(=O)(c1ccccc1)C1c2ccccc2Oc2ccccc21	-2.5	0	99.0	0.3
CN(C)S(=O)(=O)c1ccc(C(=O)OC2CCCC2)cc1	-24.8	0.4	100.0	14.6
CCc1ccc(OCC(=O)OCC(=O)N2CCc3ccccc32)cc1	-6.2	-0.05	103.0	.
O=C(O)CCC(=O)c1cccs1	-4.3	-0.3	82.0*	.
CN1C(=C(C#N)C#N)N(N)c2ccccc21	i	0.15	101.0	-0.9
CNC(=O)c1c(C)nc(SCC(=O)Nc2ccccc2Cc2ccccc2)c(C#N)c1-c1ccco1	15.3	1	101.0	0.5
NC(=O)C1CCN(CC(O)Cc2ccc3c(c2)OCO3)CC1 (configuration not stated)	.	-0.65	.	.
COC(=O)c1sc(Br)c(Br)c1OC	.	1.2	.	.
CC(Nc1ccc(Cl)cc1)C(=O)Nc1ccc(S(N)(=O)=O)cc1 (configuration not stated)	2.9	-0.35	100.0	-14.5
O=C(CSc1nc2ccccc2c(=O)n1-c1ccccc1)NC1CCCCC1	-5.2	-0.5	99.0	.
NNc1nc2ccccc2[nH]c1=S	62.9	-3.2*	107.0	i
S=c1c(Cl)c(Cl)cnn1Cc1ccccc1	.	0	67.0*	-49.9
O=c1c(=Nc2ccc(O)cc2)c(=O)c2ccccc12	41.5	0.1	49.0*	.
O=C(NC1CCCCC1)Sc1ccc(Cl)cc1	75.6*	-0.25	95.0	-39.7
CCn1c(C2CC2)n[nH]c1=S	87.1*	0.55	.	-15.3
SMILES	Mtb MbtI inh	AID504770	PV pol inh	Mtb MenB inh
O=c1c2ccccc2[se]n1-c1ccccc1	103.2*	.	99.0	4.6
NC(=S)N/N=C/c1cn[nH]c1-c1ccccc1	95.3	0.4	98.0	-4.4
O=C(Nc1ccccc1Cl)c1cc2c(s1)CCC2	4.5	-1.5	102.0	.
O=C(OCC(=O)N1CCc2ccccc2C1)c1ccccc1	3.4	-0.45	84.0*	-22.7
COc1cc(C=C(C#N)C#N)ccc1O	59.3*	-0.15	98.0	i
CCN1CCN(C(=O)C(C)Sc2nnc(-c3cccc(Cl)c3)n2CC)CC1 (configuration not stated)	-1.6	0.4	97.0	-7.1
COc1ccc(CN2CCC(C(=O)O)CC2)cc1	-8.1	-0.5	104.0	13.9
CCN(CC)Cn1c(=O)sc2ccccc21	27.3	-0.5	103.0	-34.6
COc1ccc(C(=S)N2CCCCC2)cc1OC	82.2*	0.05	98.0	-37.0
COC(=O)Cc1nc(-c2ccccc2)cs1	9.8	0.05	86.0*	6.3
CCN(c1ccccc1)S(=O)(=O)c1ccc(Cl)cc1	-11.4	0.25	102.0	-53.2
Cn1cc(NC(=O)N(CCO)Cc2ccccc2)c2ccccc21	-52.0	-1.25	102.0	3.0
O=C(CSc1nnc(-c2ccc(Cl)cc2Cl)n1Cc1ccco1)c1ccc[nH]1	18.3	2.1	110.0	44.4*
COc1ccc(-c2[nH]ncc2C(=O)NC2CCCCC2)cc1	3.5	1.45	102.0	6.0
COc1ccc(/C=C(\C#N)C(N)=S)cc1	20.1	1.55	104.0	-55.7
CCn1c(SCCC#N)nnc1-c1ccncc1	2.2	-0.1	102.0	30.7*
COc1ccccc1CN(C)C(=S)NC1CC1	0.1	-0.65	101.0	-6.5
Oc1ccc(-c2nc(-c3c[nH]c4ccccc34)cs2)cc1	.	0.25	122.0	-29.9
C=CCSc1nnc(NC(=O)NC2CCCCC2)s1	-10.0	-2.8*	105.0	-17.4
COCc1c(CSSCc2cnc(C)c(O)c2COC)cnc(C)c1O	22.1	-0.45	86.0*	38.2*
Cn1cnc2c(=O)oc3ccc(S(=O)(=O)N4CCN(c5ccccc5)CC4)cc3c21	.	.	105.0	.
Cc1nnc(SC(C(N)=O)C(N)=O)s1	4.9	0.25	99.0	-8.2
Cc1ccc2nc(C)cc(C(=O)O)c2c1	0.6	-0.4	102.0	32.7*
Cc1ccc(S(=O)(=O)c2[nH]c(-c3ccccc3)nc2SCCC(=O)O)cc1	.	.	110.0	.
O=C1C(c2c(O)n(-c3cc(Cl)cc(Cl)c3)[nH]c2=O)=Nc2ccccc21	84.0*	1.25	103.0	2.6
SMILES	Mtb MbtI inh	AID504770	PV pol inh	Mtb MenB inh
N#C/C(C(N)=O)=C(/S)Nc1ccccc1	30.0	-3.8*	101.0	-16.2
O=C1c2ccccc2C(=O)C1c1ccc(OC(F)F)cc1	79.5*	-0.05	96.0	-10.0
O=C(Nc1ccc(Cl)c(-c2nc3cc(Cl)ccc3o2)c1)c1cc2ccccc2o1	.	.	105.0	.
CCOC(=O)c1ccoc1CN1CCN(c2ccc(F)cc2)CC1	-12.6	0.1	103.0	-22.6
Cc1cc(Cl)ccc1OCC(=O)Nc1sc2c(c1C#N)CCC2	.	0.25	80.0*	-0.9
O=C(Cc1nc2ccccc2s1)c1ccccc1	-7.5	-1.1	72.0*	.
CSc1cccc(-n2c(-c3ccc(Cl)cc3)csc2=N)c1	.	-0.45	.	.
CCN1CCC2(CC1)N=C(c1ccccc1)C(=S)N2	77.4*	-1	104.0	-23.3
O=C(O)c1cnc2ccccn2c1=O	89.5	0.85	102.0	27.3*
O=C1c2ccccc2C(=O)N1CCN1CCN(CCN2C(=O)c3ccccc3C2=O)CC1	-3.5	-0.15	99.0	-18.0
C=C(C)CNC(=S)Nc1cc(Cl)ccc1Sc1nncn1C	79.2*	-0.75	91.0	-15.1
CCOC(=O)C1=C(C)NC(=S)NC1c1ccc(-c2ccccc2Cl)o1 (configuration not stated)	34.0	0.2	102.0	60.4*
O=C(Nc1ccccc1)C(=S)NCc1ccco1	2.5	0.8	102.0	-20.6
Cc1ccc2nc(SCC(=O)N3CCCCC3)c(C#N)cc2c1	0.1	1.05	102.0	41.0*
S=c1[nH]c2ccc(Cl)cc2[nH]1	82.0*	-0.55	103.0	-22.9
O=S(=O)(N=C1SCCS1)c1ccccc1	.	-0.2	.	.
Cc1ccc(C(=O)N(C)S(=O)(=O)c2ccc(C)cc2)cc1	-10.9	-0.7	101.0	.
O=S(=O)(Nc1ncccn1)c1ccccc1	-8.0	-0.6	101.0	0.2

High-throughput results as filed in PubChem BioAssay.
